Reference: PubChem BioAssay (NCI)
About 83,000 compounds went through this panel and 20% of them were active in at least one assay; those are over-represented in the sample as a whole.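 The test compound was applied at a single concentration to cells in 96-well plates for 48 hours, and percent growth was recorded.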 Unmarked numbers belong to inactive results. Calls of active or inactive are those of the source. Rule for the calls: active = growth percent below 10; inactive = the rest.

System: HL-60(TB) leukemia
Assay: NCI-60 one-dose screen, 48 h (100 = growth as untreated, 0 = no growth, -100 = all killed)
Settings: 10 µM unless noted

**Q.** Which growth does the source give for `COc1cc(-c2cn(-c3ccc(Cl)c(Cl)c3)c(=O)[nH]2)cc(OC)c1OC` here?
**A.** 88.1%

**Q.** With `COc1ccc(-c2nnc(COc3ccc(C(=O)/C=C/c4ccco4)cc3)o2)cc1` as the compound, how does the growth read?
**A.** 79.7%

**Q.** `Cc1cc(=O)oc2cc(OC(=O)N3CCN(C)CC3)ccc12` was tested. Which growth did it give?
**A.** 106%

**Q.** With `O=c1c2cccc(F)c2sc2c(N3CCNCC3)nc3ccccc3c12` as the compound, how does the growth read?
**A.** 30.9%

**Q.** How did the growth turn out when `CCCCc1ccc(NS(=O)(=O)c2cc3c4c(c2)CCN4C(=O)CC3)cc1` was run?
**A.** -23.6% (active)

**Q.** With `CCc1c2c(nc3ccc(OCc4ccc(B5OC(C)(C)C(C)(C)O5)cc4)cc13)-c1cc3c(c(=O)n1C2)COC(=O)[C@]3(O)CC` as the compound, how does the growth read?
**A.** -1.71% (active)

**Q.** `Cc1ccc2c(c1)c1nc3cc(C)c(C)cc3nc1n2CCN(C)C` was tested. Which growth did it give?
**A.** 11%

**Q.** `COc1cc2oc(-c3cccc(C(=O)Nc4ccc(Cl)cc4)c3)cc(=O)c2c(OC)c1OC` was tested. Which growth did it give?
**A.** -11.1% (active)

**Q.** `COc1ccccc1C(OC(C)=O)OC(C)=O` was tested. Which growth did it give?
**A.** 87%

**Q.** For `CCOc1ccc(-c2nc3ccc(-c4nc5ccc(N6CCN(C)CC6)cc5[nH]4)cc3[nH]2)cc1`, which growth is on record?
**A.** -57.9% (active)

**Q.** `CCCCCSc1ccc2nc(NC(=O)OCCC)sc2c1` was tested. Which growth did it give?
**A.** 5.41% (active)

**Q.** For `O=C(CN1CCNCC1)N1CCOCC1`, which growth is on record?
**A.** 68.5%

**Q.** Which growth does the source give for `COc1cccc(C(=O)O)c1OC` here?
**A.** 106%

**Q.** For `CCN(CC)CCC(CNc1c2ccc([N+](=O)[O-])cc2nc2cc(OC)c(OC)cc12)c1ccccc1` (configuration not stated), which growth is on record?
**A.** -15.9% (active)

**Q.** `COc1ccc(/C=N/C2=C(C#N)C(c3ccccc3)c3ccc4ccccc4c3O2)cc1` (configuration not stated) was tested. Which growth did it give?
**A.** 1.71% (active)

**Q.** How did the growth turn out when `COC(=O)c1nc(-c2ccccc2)oc1S(=O)(=O)NCC(c1ccc(Cl)cc1)N1CCOCC1` (configuration not stated) was run?
**A.** 4.12% (active)

**Q.** How did the growth turn out when `O=C1Nc2ccc(Br)cc2C1=N/C=c1\[nH]c(=O)/c(=C/c2ccc(Cl)cc2)s1` was run?
**A.** 100%

**Q.** Which growth does the source give for `COc1cc(C(=O)/C=C/c2c(-c3ccc(F)cc3)nc3sc(C)cn23)cc(OC)c1OC` here?
**A.** -34% (active)

**Q.** `CCSc1ccc2c(c1)N(CCCN1CCN(C)CC1)c1ccccc1S2` was tested. Which growth did it give?
**A.** 37.1%

**Q.** With `CCOc1nc(-c2ccccc2)cc2c(O)c(C(=O)N/N=C/c3ccc(OC)cc3)[nH]c(=O)c12` as the compound, how does the growth read?
**A.** 65.1%

**Q.** For `C=C(C)[C@@H]1CC[C@]2(C(=O)NCC(=O)O)CC[C@]3(C)[C@H](CC[C@@H]4[C@@]5(C)Cc6c([nH]c7ccccc67)C(C)(C)[C@@H]5CC[C@]43C)[C@@H]12`, which growth is on record?
**A.** 101%

**Q.** For `O=c1[nH]c(-c2cn(-c3ccc(Cl)cc3)nn2)nc2ccccc12`, which growth is on record?
**A.** 100%

**Q.** With `CCN(CC)c1ccc(/C=C/c2cc(C)c3ccccc3n2)cc1` as the compound, how does the growth read?
**A.** 59.1%

**Q.** With `O=C(O)c1cc(C(=O)O)cc([N+](=O)[O-])c1` as the compound, how does the growth read?
**A.** 94.5%

**Q.** How did the growth turn out when `CCOC(=O)c1c(C)nn(CC(O)c2ccccc2)c1NC(=O)Nc1cccc(F)c1` (configuration not stated) was run?
**A.** 107%

**Q.** `O=C1/C(=C/c2ccccc2[N+](=O)[O-])COc2ccc(O)cc21` was tested. Which growth did it give?
**A.** -8.06% (active)

**Q.** With `C=C(CN1CCN(c2cccc(C(F)(F)F)n2)CC1)c1ccc(C(=O)Nc2ccccc2N)cc1` as the compound, how does the growth read?
**A.** -27.4% (active)
